HttQ103 aggreg = inhibitors of mutant huntingtin aggregate formation in PC12 cells. AID 1688. PC12 HttQ103-GFP aggregates, Acumen cytometry, 40 h. actives 1.1% (n = 220,000). Potency, µM (titrated, usually from 46.1 µM), usual class: inhibitors; also: nearly all actives have a fitted effect of over 60% in size
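Huntingtin Q103 exon 1–GFP aggregates in induced PC12 cells (100 nM tebufenozide) were quantified by cytometry from lysates, with compounds dosed in titration.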
Luc counter = blocks Kinase-Glo luciferase, a counter-screen artifact; Kinase-Glo luciferase, ATP luminescence, 8 min; Potency, µM (titrated, usually from 38.3 µM), most hits filed as inhibitors; actives 0.28% (n = 200,000); also: nearly all actives have a fitted effect of over 60% in size
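Inhibition of Kinase-Glo luciferase light generation was assessed at 10 uM ATP in pH 7.2 imidazole buffer, with luminescence measured after eight minutes at ambient temperature.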
HPGD block = HPGD (human) dehydrogenase inhibition | Potency, µM, usual class: inhibitors | purified HPGD, NADH fluorescence kinetic, PGE2 substrate | P15428 | actives 4.3% (n = 150,000) | AID 894; active = well fitted inhibition curve with a large enough effect, not every such curve was filed as active; inconclusive = small, poorly fitted or top-dose-only effect, or another doubt; inactive = no such curve, though single readings can be large or run the other way
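20 nM HPGD preincubated 15 min at room temperature with compound in 50 mM Tris-HCl pH 8, 0.01% Tween 20. Started with 1 mM NAD+ and 30 uM prostaglandin E2; NADH fluorescence (360/450 nm) read 5 times over 30-s intervals, last minus first.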
LMNA splice mod = LMNA splicing modulation | HeLa LMNA splicing GFP/RFP minigene ratio, 48 h | Potency, µM (highest dose often 46.1 µM), usual class: inhibitors | actives 0.01% (n = 200,000) | AID 1487; active = well fitted inhibition curve with a large enough effect in the signal ratio, with a control signal flat, not every such curve was filed as active; inconclusive = small, poorly fitted or top-dose-only effect, or effect the other way, or a change in a side signal; the % refers to the signal ratio
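Read-out is the ratio of GFP to DsRed2 object intensity, acquired by 488 nm laser-scanning cytometry on HeLa lamin A-EGFP minigene reporter cells. Compound incubation 48 hrs at 37 °C in Opti-MEM with 2% FBS; DMSO 0.5% final.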
ALDH1A1 block = blocks purified human ALDH1A1 activity. AID 1030. actives 7.3% (n = 220,000). Potency, µM (titrated, usually from 75.3 µM), actives largely listed as inhibitors. Purified ALDH1A1, NADH fluorescence, propionaldehyde substrate. P00352; active = well fitted inhibition curve with a large enough effect, not every such curve was filed as active; inconclusive = small, poorly fitted or top-dose-only effect, or another doubt; inactive = no such curve, though single readings can be large or run the other way
Target sequence (P00352 whole entry, looked up): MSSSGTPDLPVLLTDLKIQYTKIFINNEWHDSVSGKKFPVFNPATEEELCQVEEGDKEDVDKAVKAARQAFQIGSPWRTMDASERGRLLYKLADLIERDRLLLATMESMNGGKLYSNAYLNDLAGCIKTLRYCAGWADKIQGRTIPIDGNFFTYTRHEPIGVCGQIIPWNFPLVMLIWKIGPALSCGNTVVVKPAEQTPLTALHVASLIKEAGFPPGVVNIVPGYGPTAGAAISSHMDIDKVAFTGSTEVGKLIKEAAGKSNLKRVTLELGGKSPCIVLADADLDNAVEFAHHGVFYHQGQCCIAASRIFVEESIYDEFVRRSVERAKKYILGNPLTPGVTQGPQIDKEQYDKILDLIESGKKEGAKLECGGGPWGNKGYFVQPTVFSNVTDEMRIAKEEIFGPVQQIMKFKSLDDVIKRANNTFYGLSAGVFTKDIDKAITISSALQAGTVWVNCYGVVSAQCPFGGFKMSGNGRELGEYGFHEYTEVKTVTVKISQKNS
HTT ATP protect = cytoprotection in Huntington HTT-Q103 PC12 cell model; AID 1471; PC12 HTT-Q103 induced, cytoprotection, ATP luminescence, 40 h; actives 0.14% (n = 230,000); Potency, µM (series often up to 56.4 µM), actives largely listed as activators; also: nearly all actives have a fitted effect of over 45% in size
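Quantitative HTS on tebufenozide-induced (100 nM) PC12 cells expressing HTTQ103 exon 1–GFP; compounds tested as a concentration series; survival measured via cellular ATP.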
Hits are given with their value; . = inactive; ? = inconclusive; / = no result given; [ ] = remark or other dose. Rows were chosen to be rich in hits. Some 9% of all compounds tested hit in one or more screens of this group. Unless noted, calls follow the shape of the dose curve; as a rule, active = well fitted curve in the direction sought with a large enough effect; inconclusive = small, poorly fitted or top-dose-only effect, or another doubt; inactive = no such curve, though single readings can be large; an effect the other way counts as inactive or inconclusive.

SMILES	HttQ103 aggreg	Luc counter	HPGD block	LMNA splice mod	ALDH1A1 block	HTT ATP protect
CC1CCCC(C)N1C(=O)c1cc(F)c(F)cc1Cl (configuration not stated)	.	.	.	.	.	.
O=C(O)c1cccc(N2C(=O)c3cccc(Oc4ccc(Cl)cc4)c3C2=O)c1	.	.	25µM	.	.	.[10 µM]
CCn1c(=O)cc(OCC(=O)NCc2ccco2)c2ccccc21	.	.	.	.	?	.
O=C(Nc1ccccc1C(=O)O)/C(=C/c1ccc([N+](=O)[O-])cc1)NC(=O)c1ccc(Br)o1	.	.	/	/	10µM	.
CCOC(=O)c1cc(C(=O)c2ccccc2O)cn2c(=O)c3c(C)c(C)sc3nc12	.	.	/	.	14µM	.[10 µM]
COc1ccccc1OCC(=O)Nc1ccc(S(=O)(=O)N2CCCCCC2)cc1	.	.	?	?	.	.[10 µM]
N#Cc1c(SCC(=O)O)nc(-c2ccccc2)c2c1CCCC2	?	/	/	.	17.8µM	.
CN1C(=O)/C(=C2\SC(=S)N(CC3CCCO3)C2=O)c2ccccc21 (configuration not stated)	.	.	.	.	?	.
Cc1cc(C=O)c(C)n1-c1ccc(Cl)c(C(=O)O)c1	.	.	/	/	?	/
Cc1ccc(N(CC(=O)NCc2ccncc2)S(C)(=O)=O)cc1Cl	.	/	/	.	?	.
O=C(c1cccc(F)c1)N1CCC2(CC1)CN(c1cccc(-c3ccccc3)c1)C2	/	.	?	/	?	.
Cc1[nH]nc2c1C(c1ccc(-c3ccccc3C#N)o1)C(C#N)=C(N)O2 (configuration not stated)	.	/	/	.	11µM	.[10 µM]
NCCOc1ccc(C23CC4CC(CC(C4)C2)C3)cc1	.	.	/	?	22µM	.[10 µM]
CC1CCc2c(sc(NC(=O)CSc3nnc(-c4ccccc4)o3)c2C#N)C1 (configuration not stated)	.	.	.	.	.	.[1.9 µM]
CCN1C(=O)N[C@H](c2ccc(Br)cc2)C(C(C)=O)=C1C	.	.	.	?	?	.
Cc1c(C)n(C(=O)CN2CCN(c3ccccc3)CC2)c2ccccc12	?	.	.	.	?	.
FC(F)(F)c1cccc(NC(=S)Nc2ccc(Cl)c(Cl)c2)c1	.[9.22 µM]	/	/	/	13µM	.[10 µM]
O=c1nc(Nc2ccc(Br)cc2)sc2ccc([N+](=O)[O-])cc12	.[9.22 µM]	/	/	/	/	.[10 µM]
CNc1ccc(Cl)nn1	.	.	/	/	.	.
Cc1ccc(C)c(NC(=S)NNC(=O)c2csc(C(C)C)c2)c1	.	.	.	?	13µM	.[10 µM]
Cc1oc(C(=O)Nc2ccc(C(=O)O)cc2)cc1COc1ccccc1	.	.	20µM	?	.	.
O=C(COc1ccc(S(=O)(=O)N2CCCC2)cc1Cl)NCc1ccc2c(c1)OCO2	.	.	.	.	5µM	.
COc1ccc(C2C(C#N)=C(N)Oc3cc(O)ccc32)cc1OC (configuration not stated)	.	.	.	.	.	.
CCOc1cc(C(=O)CCC(=O)OCC(=O)N2c3ccccc3NC(=O)C2(C)C)ccc1O	.	.	.	.	14.1µM	.
CC(C)N(C(=O)c1sc2cc([N+](=O)[O-])ccc2c1Cl)C(C)C	.	.	28µM	.	?	.
SMILES	HttQ103 aggreg	Luc counter	HPGD block	LMNA splice mod	ALDH1A1 block	HTT ATP protect
Cc1ccccc1Cn1c(=N)n(CC(=O)c2ccc([N+](=O)[O-])cc2)c2ccccc21	.	.	.	?	?	/
Cc1ccc(CN/C=C/C(=O)c2ccc(Br)cc2)cc1	.	.	?	?	16µM	.
CC1(C)CC(=O)C(C=NCCCO)=C(O)C1	.	.	.	.	.	.
COC(=O)C(/C=N/OCc1ccc([N+](=O)[O-])cc1)NC(=O)c1cccc(Cl)c1 (configuration not stated)	.	.	.	.	1.4µM	.
O=c1oc2ccccc2cc1-c1nc2ccccc2o1	.	?	?	.	?	.
CN(C(=O)c1cccn(Cc2ccccc2)c1=O)c1ccccc1	.	.	/	/	.	.
O=C(NCC(=O)N(Cc1ccccc1)C(C(=O)NC1CCCC1)c1ccco1)c1ccco1 (configuration not stated)	.	.	.	.	?	.[10 µM]
